KCNQ2 inh: inhibitors of rat KCNQ2 potassium channel; O88943; CHO-K1 KCNQ2, FluxOR thallium flux, 20 min; stronger effect = lower value; B-score at 10 µM; 1.1% of 310,000 active;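 active means fluorescence ratio B-score at most minus 3 library SDs, with starting brightness B-score within 2 library SDs, cut at about -5.5 in these data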
KCNQ2 enhance: KCNQ2 (rat) channel potentiation | AID 2239 | CHO-K1 KCNQ2, FluxOR thallium flux fluorescence; stronger effect = higher value | B-score at 10 µM | 0.54% of 310,000 active | O88943;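 active means fluorescence ratio B-score at least 3 SD of library B-scores, with initial fluorescence B-score within 3 of them, cut at about 5.3 in these data; same plate scores as AID 2156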;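 further: B-score of peak minus minimum over baseline fluorescence ratio after K+ and Tl+ stimulus; positive B-score means potentiation of KCNQ2 with more thallium influx and brighter signal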
Kir21 conf inh: confirmation of mouse Kir2.1 potassium channel inhibitors. shares compounds with KCNQ2 enhance. Kir2.1-expressing cells, FluxOR thallium flux fluorescence; stronger effect = lower value. Tl flux remaining, % of negative control (stronger effect = lower value), % at 10 µM. 41% of 2,300 active;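 active means Primary-screen hit whose thallium flux fell at least 3 control SD below untreated wells in both duplicates, with normal baseline fluorescence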;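 further: 0% = blank wells without stimulus and 100% = stimulated no-compound controls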
HEK293 Tl flux: counter-screen for Kir2.1 inhibitors: effect in parental HEK293 cells | shares compounds with KCNQ2 enhance | FluxOR thallium flux fluorescence; 0% = unstimulated blank wells | FluxOR signal as % of negative control (100 = no effect), % at 10 µM | 19% of 2,300 active | AID 2105;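 active means dye signal at least 3 control SD above or below untreated wells in both duplicates, raw fluorescence within 3, either direction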;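 further: percent is based on the flux ratio of peak minus minimum fluorescence over baseline F0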
CHO-K1 ctr: alters thallium flux in parental CHO-K1 cells, KCNQ2 counter-screen; shares compounds with KCNQ2 enhance; FluxOR thallium flux fluorescence; zero = vehicle mean+3SD, 100% = vehicle-minus-blank window; activity increase over 3SD of controls, % at 10 µM; 43% of 1,200 active; AID 2282;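 active means signal rise of at least 3 SD above the untreated control mean, in both duplicate wells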;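 further: counter screen of KCNQ2 potentiator hits so any rise reflects channel-independent effects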
KCNQ1 pot spec: tests whether KCNQ2 potentiators also act on human KCNQ1; 28% of 1,200 active; activation over 3SD threshold, % at 10 µM; CHO KCNQ1 stable, FluxOR thallium flux fluorescence; beyond 3SD, as % of vehicle-control signal; shares compounds with KCNQ2 enhance;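 active means fluorescence ratio rise of at least 3 SD of vehicle wells above their mean, in both replicate wells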;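 further: 0% = vehicle mean plus 3 SD and 100% = vehicle minus unstimulated blank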
KCNQ2 pot conf: confirmation of rat KCNQ2 potassium channel potentiators | CHO-KCNQ2 cells, FluxOR thallium flux fluorescence | potentiation, less the hit threshold, % at 10 µM | 68% of 1,200 active | AID 2287 | shares compounds with KCNQ2 enhance;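 active means fluorescence ratio rising 3 SD or more over the vehicle control mean in both replicates, plus primary screen hit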;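 further: peak minus minimum thallium fluorescence divided by baseline after K/Tl stimulus; 0% = vehicle mean plus 3 SD and 100% = vehicle minus unstimulated blank difference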
Kir21 spec: tests whether KCNQ2 potentiators also affect mouse Kir2.1 | 2% of 1,200 active | activity over 3SD threshold, % at 10 µM | shares compounds with KCNQ2 enhance | HEK293 Kir2.1, FluxOR thallium flux fluorescence;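 active means fluorescence ratio rise of at least 3 SD above the vehicle-control mean, seen in both replicates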;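 further: 0% = vehicle mean plus 3 SD and 100% = vehicle minus no-stimulus blank window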
KCNQ2 W236L pot: KCNQ2 potentiators acting on retigabine-insensitive rat KCNQ2 W236L mutant; 10% of 940 active; current increase over 3SD of negative controls (%), stronger effect = higher value, % at 25 µM; CHO KCNQ2-W236L, automated patch clamp current; shares compounds with KCNQ2 enhance;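 active means current increase at least 3 SD of the untreated controls above them in both duplicate recordings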
Target sequence (O88943 whole entry W236L, looked up): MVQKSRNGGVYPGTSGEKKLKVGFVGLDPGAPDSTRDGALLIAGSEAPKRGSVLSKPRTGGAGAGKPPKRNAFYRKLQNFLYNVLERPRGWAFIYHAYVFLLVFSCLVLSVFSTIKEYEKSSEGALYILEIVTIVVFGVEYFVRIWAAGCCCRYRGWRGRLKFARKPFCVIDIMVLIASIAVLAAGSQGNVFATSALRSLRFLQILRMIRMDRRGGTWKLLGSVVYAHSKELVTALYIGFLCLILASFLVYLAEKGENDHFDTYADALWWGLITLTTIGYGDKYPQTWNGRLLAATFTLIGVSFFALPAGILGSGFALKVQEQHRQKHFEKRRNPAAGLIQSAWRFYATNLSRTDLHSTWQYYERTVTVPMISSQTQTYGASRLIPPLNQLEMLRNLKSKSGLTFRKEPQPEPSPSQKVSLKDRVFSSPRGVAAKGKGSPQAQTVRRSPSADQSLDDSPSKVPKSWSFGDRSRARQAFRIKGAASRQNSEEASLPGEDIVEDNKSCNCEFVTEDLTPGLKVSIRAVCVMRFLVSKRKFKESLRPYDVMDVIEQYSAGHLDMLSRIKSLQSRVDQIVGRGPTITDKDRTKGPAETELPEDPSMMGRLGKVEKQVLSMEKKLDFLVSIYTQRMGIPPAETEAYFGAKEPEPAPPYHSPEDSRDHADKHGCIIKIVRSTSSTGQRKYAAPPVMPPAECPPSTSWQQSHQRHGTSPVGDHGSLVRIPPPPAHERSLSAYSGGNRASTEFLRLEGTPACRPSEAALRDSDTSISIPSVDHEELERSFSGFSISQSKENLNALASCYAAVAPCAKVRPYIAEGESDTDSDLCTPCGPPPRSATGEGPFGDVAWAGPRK
* hit, by the source's call; i = inactive; · = no result shown. This is a sample that favours compounds with a hit; in the whole collection about 1.6% have one here.

SMILES	KCNQ2 inh	KCNQ2 enhance	Kir21 conf inh	HEK293 Tl flux	CHO-K1 ctr	KCNQ1 pot spec	KCNQ2 pot conf	Kir21 spec	others
CC(C)CN(C(=O)C1CSC2(C)CCC(=O)N12)c1c(N)n(Cc2ccccc2)c(=O)[nH]c1=O (configuration not stated)	i	1.29	·	·	·	·	·	·
O=[N+]([O-])c1cc(Cl)ccc1N1CCCC1	i	0.43	·	·	·	·	·	·
c1ccc(CN(Cc2ccco2)C(c2ccncc2)c2nnnn2C2CCCC2)cc1 (configuration not stated)	i	·	·	·	·	·	·	·
COc1ccc(-c2nc3ccccc3n2Cc2ccccc2)cc1	i	·	·	·	·	·	·	·
C#CCNc1c2c(nc3ncnn13)CC(C)CC2 (configuration not stated)	i	·	·	·	·	·	·	·
O=C(NCc1cccc(F)c1)C1CCN(C(=O)c2sccc2-n2cccc2)CC1	i	0.59	·	·	·	·	·	·
Clc1ccc(CON/C=N/c2ncnc3sccc23)c(Cl)c1	i	0.48	·	·	·	·	·	·
COc1ccc(/C(C)=N/Nc2ccc(C(=O)O)cc2)c(OC)c1	i	·	·	·	·	·	·	·
COC(=O)/C(C#N)=C/c1c(-c2ccccc2)nc2n1CCS2	i	·	·	·	·	·	·	·
CCOC(=O)NN1C(=O)c2ccccc2NC1c1cccs1 (configuration not stated)	i	0.04	·	·	·	·	·	·
COc1cc(C(=O)O[C@H]2C/C(C)=C/CC[C@@]3(C)O[C@@H]3[C@H](O)[C@@H]2C(C)C)cc(OC)c1OC	i	·	·	·	·	·	·	·
CSc1nsc(NC(=O)OCc2ccc(Cl)cc2)n1	i	5.85*	i	i	88.9*	-21.8	-17.5	-19.6
COc1ccc(C(C)C)cc1S(=O)(=O)N1CCN(C)CC1	i	12.6*	i	i	48.1*	-9.0	-18.4	-35.7
COc1ccccc1NC(=O)Cc1nnc(SCC(=O)Nc2nccs2)n1C	i	·	·	·	·	·	·	·
Cc1c(C)n(Cc2ccccc2)c2ccc(C(=O)OCCN(C)C)cc12	i	·	26.0%*	i	·	·	·	·
Cc1nc(N2CCN(Cc3ccccc3)CC2)c(C#N)c2c1COC(C)(C)C2	i	·	60.0%*	i	·	·	·	·
CN(C)C1(CNC(=S)Nc2ccccc2C(F)(F)F)CCCCC1	i	0.75	·	·	·	·	·	·
NS(=O)(=O)c1cccc(NC(=O)COC(=O)CN2C(=O)C3CC=CCC3C2=O)c1 (configuration not stated)	i	0.8	·	·	·	·	·	·
COc1ccccc1CCC(=O)NNC(=O)c1ccc(Br)cc1	i	0.1	·	·	·	·	·	·
Cc1ccc(NC(=O)C(C)N2C(=O)c3ccccc3C2=O)c(C)c1 (configuration not stated)	i	2.52	·	·	·	·	·	·
Cc1ccc2c(c1)c1c(n2CC(O)CNC2CCCCC2)CCCC1 (configuration not stated)	i	·	51.0%*	i	·	·	·	·
O=C(COC(=O)Cc1c[nH]c2ccccc12)NC1CCCCC1	i	0.06	42.0%*	i	·	·	·	·
O=C(NCc1ccco1)c1cc2nc(C3CC3)cc(C(F)(F)F)n2n1	i	0.43	·	·	·	·	·	·
CCc1nc(SCC(=O)N2CCCC2)c2c(=O)n(C)c(=O)n(C)c2n1	i	0.95	·	·	·	·	·	·
CCc1ccc(CCC(=O)Nc2ccc(C)cc2C)o1	i	6.01*	i	i	-8.2	-8.5	1.0*	-36.2	KCNQ2 W236L pot=i
SMILES	KCNQ2 inh	KCNQ2 enhance	Kir21 conf inh	HEK293 Tl flux	CHO-K1 ctr	KCNQ1 pot spec	KCNQ2 pot conf	Kir21 spec	others
CC(C)(c1ccccc1)c1ccc(OCCCNCCO)cc1	i	1.02	28.0%*	i	·	·	·	·
O=C(CSc1nnc(-c2ccco2)n1Cc1ccccc1)c1ccccc1	i	·	·	·	·	·	·	·
CC(C)(C)OC(=O)N1CCC[C@H]1c1nnc(SCc2ccccc2Cl)o1	i	·	i	70.5%*	·	·	·	·
CCC(O)(CC)C(=O)N(Nc1ccc(C)cc1)c1ccc(C)cc1	i	5.58*	i	i	-6.4	-4.4	-1.2	-42.0	KCNQ2 W236L pot=37.1%*
Cc1cc(NC(=O)CSCC(=O)OC(C)C(=O)c2cc(C)c(C)cc2C)no1 (configuration not stated)	i	·	68.5%*	i	·	·	·	·
COc1ccc(-c2csc(NC(=O)c3ccccc3Br)c2C(=O)O)cc1	i	1.77	·	·	·	·	·	·
NC(=O)C1=C[C@H](c2ccc(Br)cc2)C[C@H](OCc2ccc(CO)cc2)O1	i	0.05	45.0%*	i	·	·	·	·
Cc1cc(C)c2nc(N3CCC(C(=O)NCCCN4CC(C)CC(C)C4)CC3)sc2c1 (configuration not stated)	-6.42*	-6.42	50.0%*	i	·	·	·	·
c1ccc(CN2CCN(CCOCCOc3cccc4ccccc34)CC2)cc1	i	·	19.0%*	i	·	·	·	·
CCN(CC)CC#CCC(O)(c1ccccc1)c1ccccc1	i	·	·	·	·	·	·	·
CC1=C(C(=O)O)N2C(=O)C(NC(=O)c3nn(C)cc3Cl)C2SC1 (configuration not stated)	i	·	·	·	·	·	·	·
Cc1ccccc1CNS(=O)(=O)c1ccccc1[N+](=O)[O-]	i	0.52	·	·	·	·	·	·
CCCC(C1=C(O)CC(C)(C)CC1=O)C1C(=O)CC(C)(C)CC1=O (configuration not stated)	i	·	·	·	·	·	·	·
C/C=C(\C)C(=O)NCCN1C2=NC[C@H](Cc3ccccc3)N2C[C@@H]1Cc1ccc(OC)cc1	i	0.09	·	·	·	·	·	·
CC(NC(=O)CCc1nnc(CCCc2ccccc2)o1)c1ccccc1 (configuration not stated)	i	·	·	·	·	·	·	·
O=C(Cc1sc(-c2ccccc2)nc1-c1ccccc1)Nc1ccccc1	i	0.16	·	·	·	·	·	·
Cc1ccc(C(=O)OCC(=O)NC2CCCCC2)s1	i	·	·	·	·	·	·	·
CCOC(=O)/C(=C/c1ccc(OC(=O)c2ccccc2)cc1)C(C)=O	i	·	·	·	·	·	·	·
CCn1c2ccccc2c2cc(NC(=O)C(C)Oc3ccccc3)ccc21 (configuration not stated)	i	·	·	·	·	·	·	·
CCN(Cc1ccccc1)S(=O)(=O)c1cc(C(=O)NCC2CCCCC2)ccc1OC	i	·	·	·	·	·	·	·
NC(=Nc1ccccc1)Nc1ccccc1	i	5.84*	i	i	8.7*	-5.8	19.6*	-23.1	KCNQ2 W236L pot=i
CC(=O)NNc1nc(-c2ccccc2)c2cc(Br)ccc2n1	i	·	·	·	·	·	·	·
CCn1ncc(Br)c1C(=O)Nc1c(C)nn(Cc2c(F)c(F)c(F)c(F)c2F)c1C	i	·	·	·	·	·	·	·
Cc1cc(C)n(CC(=O)N/N=C/c2cc(Br)cc([N+](=O)[O-])c2O)n1	i	6.94*	i	65.0%*	-2.0	-13.1	39.6*	-26.4	KCNQ2 W236L pot=i
COc1cc(COCC(O)CN2CCN(CCN3C(=O)c4cccc5cccc(c45)C3=O)CC2)cc(OC)c1OC (configuration not stated)	i	0.97	·	·	·	·	·	·
CCN(CC)S(=O)(=O)c1ccc(N2CCOCC2)c(NC(=O)CC(C)(C)C)c1	i	·	·	·	·	·	·	·
